Test [1] can be described thus: qHTS assay for small molecule disruptors of the mitochondrial membrane potential - 1 hr assay (AID 651754; calls by dose curve; also: nearly all actives have a fitted effect of over 35% in size; also: potency is read from the fitted curve at half-maximal effect). Put shortly: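 Read-out: dye fluorescence at 490 nm ex/535 nm em (monomers) and 540 nm ex/590 nm em (aggregates) in HepG2 cells. Compound exposure 1 hr at 37C, followed by 30 min dye loading.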
(In general: In qHTS, concentration-response curves come from the screen itself.)

Test [2] can be described thus: qHTS assay for small molecule disruptors of the mitochondrial membrane potential - 5 hr assay (AID 651755; calls by dose curve; also: nearly all actives have a fitted effect of over 40% in size; also: potency is read from the fitted curve at half-maximal effect). The method in brief: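 Read-out: ratiometric Mito-MPS fluorescence, green monomer (ex 490/em 535) vs red mitochondrial aggregate (ex 540/em 590). HepG2 cells treated 5 hr at 37C before 30 min dye loading.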
Test [3] has as its target Tumor necrosis factor (Homo sapiens) (UniProt P01375). Description: qHTS assay to identify small molecules that stimulate Tumor Necrosis Factor-alpha (TNF-alpha) secretion (AID 651757; active = well fitted curve in the direction sought with a large enough effect in the signal ratio; the % refers to the signal ratio; also: 0% is about no effect). Put shortly:
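THP-1 cells, 3000/well; compound 17 hrs, 37 C; add cryptate/XL665 anti-TNF-alpha antibody pair; 3 hr RT; TR-FRET (HTRF) read of secreted TNF-alpha. Quantitative HTS format.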

Test [4] is described as follows: qHTS assay for environmental chemicals that activate the Aryl hydrocarbon Receptor (AhR) signaling pathway (AID 651777). Also: % of control where 0% means no effect; nearly all actives have a fitted effect of over 15% in size. Conditions: 1A2-DRE human hepatoma cells, luciferase, 24 h; activation: active compounds read high. Put shortly:
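Human hepatoma 1A2-DRE cells, stably carrying a dioxin response element and CYP1A2 promoter driving luciferase, were exposed to compounds for 24 hr at 37 C and 5% CO2. Luciferase signal was then read after 30 min One-Glo at room temperature.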

In test [5] the target is Peroxisome proliferator-activated receptor alpha (Homo sapiens) (UniProt Q07869). Kind of test: qHTS assay for small molecule agonists of the peroxisome proliferator-activated receptor alpha (PPARalpha) signaling pathway (AID 651778). Also: % of control where 0% means no effect. Conditions: PathHunter PPARalpha complementation, chemiluminescence, 6 h; max response: active compounds read high. Put shortly: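 Enzyme-fragment complementation assay in which ligand-bound PPARalpha translocates and forms an active enzyme that generates chemiluminescence. Cells were plated overnight, exposed to compound for 6 hr at 37 C, and then given detection reagent for 60 min at room temperature.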
Chain of Peroxisome proliferator-activated receptor alpha (Homo sapiens) (Q07869 whole entry, looked up, the tested form may be a part): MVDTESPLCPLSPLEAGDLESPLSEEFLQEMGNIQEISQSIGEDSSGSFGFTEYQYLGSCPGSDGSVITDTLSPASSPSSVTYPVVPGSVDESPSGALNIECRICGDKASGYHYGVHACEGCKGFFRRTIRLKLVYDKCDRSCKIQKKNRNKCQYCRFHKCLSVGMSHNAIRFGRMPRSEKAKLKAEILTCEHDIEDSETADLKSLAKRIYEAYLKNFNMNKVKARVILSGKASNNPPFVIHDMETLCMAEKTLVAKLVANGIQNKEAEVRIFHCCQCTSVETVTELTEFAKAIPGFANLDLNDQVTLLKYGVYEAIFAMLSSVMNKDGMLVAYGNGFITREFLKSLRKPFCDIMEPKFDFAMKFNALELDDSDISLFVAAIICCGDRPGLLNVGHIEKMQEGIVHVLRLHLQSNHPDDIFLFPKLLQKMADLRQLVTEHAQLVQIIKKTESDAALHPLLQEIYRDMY

For test [6], the target named is Nuclear receptor ROR-gamma (Homo sapiens) (UniProt P51449). Description: qHTS assay for small molecule antagonists of the retinoid-related orphan receptor gamma (ROR-gamma) signaling pathway (AID 651802).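 Also: CHO cells with doxycycline-induced ROR-gamma expression; luciferase reporter luminescence driven by ROR response element; series mostly up to about 92 µM; % is scaled to controls: 0 for no effect and ±100 for the full control effect; nearly all actives have a fitted effect of over 60% in size.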 The method in brief:
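Luciferase read-out: ONE-Glo luminescence after 30 min at room temperature, following 16hr doxycycline induction at 37C, 5% CO2 of CHO cells with TET-inducible ROR and RORE-LUC reporter; decreased luminescence = reduced reporter activity.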

Test [7] in a line: qHTS for compounds that reverse cellular toxicity of Amyloid beta (A-beta) peptide in yeast: LOPAC Validation Assay (AID 720559).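 Also: plate controls were DMSO for no effect and equimolar ferric chloride plus clioquinol rescue for full effect.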 The method in brief:
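Here, A-beta-toxic yeast grow with test compounds at 30 C for 48 hr before optical density at 600 nm is recorded; data are normalized against DMSO and the FeCl3-clioquinol control.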

A short description of test [8]: qHTS for Activators of Parkin Expression: LOPAC Validation Assay (NLuc Reporter) (AID 720572). The method in brief:
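NLuc signal, read 10 min after reagent and following a prior FLuc read, is normalized to DMSO (0) and positive controls (100%). Cells: neuronal Parkin-promoter coincidence reporter line; compounds tested 7-point, 24 h, 37 C, 5% CO2.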

Test [9] in a line: qHTS for Activators of Parkin Expression: LOPAC Validation Assay (FLuc Reporter) (AID 720573). The method in brief:
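Readout is FLuc luminescence from neuronal reporter cells (Parkin promoter, FLuc plus NLuc) after 24 h compound exposure in dose response. Values normalized to neutral DMSO and positive-control compounds.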

Test [10] can be described thus: qHTS assay for small molecule agonists of the antioxidant response element (ARE) signaling pathway measured by Nrf2-dependant transcriptional activity (AID 720636; active = well fitted curve in the direction sought with a large enough effect in the repeat runs; an effect the other way counts as inactive or inconclusive; also: % of control where 0% means no effect). Put shortly:
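ARE-luc HepG2 cells carrying an Nrf2-responsive luciferase reporter were plated in medium with 1% dialyzed FBS, left 6 hr at 37 C to attach, then exposed to compound for 16 hr. Luciferase luminescence was read after ONE-Glo addition.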

Test [11] in a line: qHTS assay for small molecule antagonists of the retinoid-related orphan receptor gamma (ROR-gamma) signaling pathway - cell viability counter screen (AID 720652; active = well fitted curve in the direction sought with a large enough effect in the repeat runs; an effect the other way counts as inactive or inconclusive;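 also: CHO reporter cells with doxycycline-induced ROR-gamma expression; series mostly up to about 92 µM; compound exposure lasted 16 hr before ATP read; % is scaled to controls: 0 for no effect and ±100 for the full control effect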). Put shortly: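 CHO RORE-LUC/TET-ROR line, 1,000 cells/well, 37 C 5% CO2 5 hr; cpd or DMSO + doxycycline induction, 16 hr. CellTiter-Glo, 30 min RT, luminescence = ATP content.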
Test [12] can be described thus: qHTS assay for small molecule agonists of the antioxidant response element (ARE) signaling pathway measured by Nrf2-dependant transcriptional activity - cell viability counter screen (AID 720653; active = well fitted curve in the direction sought with a large enough effect in the repeat runs; an effect the other way counts as inactive or inconclusive; also: % is scaled to controls: 0 for no effect and ±100 for the full control effect). Conditions: ARE-bla HepG2 viability, CellTiter-Glo ATP luminescence, 16 h; max response: active compounds read low. The method in brief: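 ARE-bla HepG2 cells treated with compounds for 16 h at 37C; this counter screen measures viability as intracellular ATP by CellTiter-Glo luminescence after 30 min at room temperature.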

The target of test [13] is Hexokinase-4 (Homo sapiens) + Glucokinase regulatory protein (Homo sapiens) (UniProt P35557+Q14397). Kind of test: qHTS assay for inhibitors of recombinant human GCK-GKRP interaction: Diaphorase-coupled assay (AID 743205). Put shortly: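 Signal derives from resorufin generated by diaphorase, linked to GCK turnover of glucose (5 mM) and ATP (0.4 mM). Enzyme complex was added after a 20-minute compound preincubation and monitored for 30 minutes.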
Chain of Hexokinase-4 (Homo sapiens) + Glucokinase regulatory protein (Homo sapiens) (P35557 whole entry, looked up): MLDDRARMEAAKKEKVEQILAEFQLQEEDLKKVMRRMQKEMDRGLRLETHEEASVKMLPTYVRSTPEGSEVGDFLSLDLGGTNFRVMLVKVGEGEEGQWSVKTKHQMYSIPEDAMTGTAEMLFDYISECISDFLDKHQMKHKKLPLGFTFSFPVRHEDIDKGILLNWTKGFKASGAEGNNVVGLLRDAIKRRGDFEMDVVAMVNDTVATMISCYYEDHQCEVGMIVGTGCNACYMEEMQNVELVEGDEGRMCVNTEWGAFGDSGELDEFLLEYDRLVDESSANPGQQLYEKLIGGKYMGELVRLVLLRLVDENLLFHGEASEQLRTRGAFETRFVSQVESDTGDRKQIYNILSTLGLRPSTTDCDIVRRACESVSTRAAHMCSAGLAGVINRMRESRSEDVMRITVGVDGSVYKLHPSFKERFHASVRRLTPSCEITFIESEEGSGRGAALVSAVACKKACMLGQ
Chain of Hexokinase-4 (Homo sapiens) + Glucokinase regulatory protein (Homo sapiens) (Q14397 whole entry, looked up): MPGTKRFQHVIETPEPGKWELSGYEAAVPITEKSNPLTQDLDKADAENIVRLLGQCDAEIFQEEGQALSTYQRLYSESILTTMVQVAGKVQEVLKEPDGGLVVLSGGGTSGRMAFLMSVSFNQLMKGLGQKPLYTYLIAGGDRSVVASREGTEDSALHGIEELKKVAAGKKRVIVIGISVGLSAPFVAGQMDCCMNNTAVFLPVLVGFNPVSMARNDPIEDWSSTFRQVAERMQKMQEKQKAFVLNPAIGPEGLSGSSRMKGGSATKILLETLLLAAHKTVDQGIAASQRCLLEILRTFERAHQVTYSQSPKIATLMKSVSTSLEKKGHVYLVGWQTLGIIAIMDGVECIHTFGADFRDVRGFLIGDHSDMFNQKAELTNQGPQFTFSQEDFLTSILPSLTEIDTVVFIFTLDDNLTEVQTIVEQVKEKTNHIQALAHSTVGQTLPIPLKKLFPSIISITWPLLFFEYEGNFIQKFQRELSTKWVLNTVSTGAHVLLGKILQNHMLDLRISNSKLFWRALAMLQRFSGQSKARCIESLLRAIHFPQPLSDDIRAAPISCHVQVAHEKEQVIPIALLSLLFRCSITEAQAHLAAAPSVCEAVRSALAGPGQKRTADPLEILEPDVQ

A short description of test [14]: qHTS assay for small molecule activators of the p53 signaling pathway (AID 651743; active = well fitted activation curve with a large enough effect in the signal ratio, not every such curve was filed as active; the % refers to the signal ratio; also: series mostly up to about 92 µM; % of control where 0% means no effect). Conditions: HCT-116 p53RE-bla, beta-lactamase FRET ratio, 16 h; activation: active compounds read high. Put shortly:
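Reporter: beta-lactamase driven by p53 response elements, stably integrated in HCT-116 cells. Cells seeded at 4,000/well, 5 h preincubation, compound (DMSO) 16 h at 37 C; B/G FRET substrate 2 h RT; fluorescence intensity read.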

Test [15] in a line: qHTS assay for small molecule activators of the nuclear factor-kappa B (NF-kB) signaling pathway (AID 651749; active = well fitted activation curve with a large enough effect in the signal ratio; the % refers to the signal ratio; also: series mostly up to about 77 µM; % of control where 0% means no effect). Conditions: NF-kB-bla ME-180 cells, beta-lactamase FRET ratio, 16 h; active compounds read high. The method in brief:
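NF-kB-bla ME-180 cells, 2,000/well; 23 nL compound or DMSO pinned; 16 hr, 37C/5% CO2; beta-lactamase FRET read-out.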

For test [16], the target named is Arylsulfatase A (Homo sapiens) (UniProt P15289). Description: qHTS screen for enhancers of Arylsulfatase A (ASA1): LOPAC Validation Assay (AID 720538). Put shortly:
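Cell-based enhancement test: residual ASA activity in SV40-transformed I179S patient fibroblasts is measured by pNCS turnover (0.5mM final, 14h, room temperature) following 48h compound incubation; higher fluorescence indicates activation.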

Test [17] in a line: qHTS assay for small molecule agonists of the antioxidant response element (ARE) signaling pathway (AID 651741; active = well fitted activation curve with a large enough effect in the signal ratio; the % refers to the signal ratio; also: potency is read from the fitted curve at half-maximal effect; as to activation: % of control where 0% means no effect). The method in brief:
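HepG2 ARE-bla reporter cells, 2,000/well; 5 h settle at 37 C/5% CO2; compound pin transfer (23 nL, DMSO); 16 h at 37 C; LiveBLAzer B/G FRET substrate, 2 h RT; fluorescence intensity read.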

Test [18] concerns the target Tyrosine-protein kinase Yes (Homo sapiens) (UniProt P07947). Description: qHTS for small molecule inhibitors of Yes1 kinase: Primary Screen (AID 686947).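 Also: plate controls were DMSO with enzyme for no effect and no-enzyme DMSO wells for full effect; nearly all actives have a fitted effect of over 60% in size.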 The method in brief: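 In this qHTS format, inhibition is expressed relative to DMSO controls with enzyme (maximum) and without enzyme (minimum). The 60 min room-temperature reaction uses 0.1 mM ATP, with ADP detected by luminescence.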

Test [19] in a line: qHTS for small molecule inhibitors of Yes1 kinase: Counter Assay (AID 686950).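 Also: no kinase present so only ADP-Glo detection of a fixed ADP amount is tested; luminescence from ADP-Glo reporting ADP in a fixed ATP and ADP mixture; series mostly up to about 77 µM; 0% = DMSO wells with ATP plus ADP and -100% = ATP-only wells without ADP.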 Put shortly:
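No kinase present; 0.08 mM ATP + 0.02 mM ADP in 50 mM Tris pH 7.5, 10 mM MgCl2, 150 mM NaCl, 1 mM DTT; 20 min compound preincubation, 60 min RT, ADP-Glo luminescence, normalized to ATP/ADP (max) and ATP-only (min).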

“And” between values parts separate entries of the source, which are not always exact repeats. Equal values may be shown once. Values without a mark were called inactive. Inconclusive results are not listed. The source made the active and inactive calls. Unless noted, calls follow the shape of the dose curve; as a rule, active = well fitted curve in the direction sought with a large enough effect; inconclusive = small, poorly fitted or top-dose-only effect, or another doubt; inactive = no such curve, though single readings can be large; an effect the other way counts as inactive or inconclusive.

Chain of Arylsulfatase A (Homo sapiens) (P15289 whole entry, looked up): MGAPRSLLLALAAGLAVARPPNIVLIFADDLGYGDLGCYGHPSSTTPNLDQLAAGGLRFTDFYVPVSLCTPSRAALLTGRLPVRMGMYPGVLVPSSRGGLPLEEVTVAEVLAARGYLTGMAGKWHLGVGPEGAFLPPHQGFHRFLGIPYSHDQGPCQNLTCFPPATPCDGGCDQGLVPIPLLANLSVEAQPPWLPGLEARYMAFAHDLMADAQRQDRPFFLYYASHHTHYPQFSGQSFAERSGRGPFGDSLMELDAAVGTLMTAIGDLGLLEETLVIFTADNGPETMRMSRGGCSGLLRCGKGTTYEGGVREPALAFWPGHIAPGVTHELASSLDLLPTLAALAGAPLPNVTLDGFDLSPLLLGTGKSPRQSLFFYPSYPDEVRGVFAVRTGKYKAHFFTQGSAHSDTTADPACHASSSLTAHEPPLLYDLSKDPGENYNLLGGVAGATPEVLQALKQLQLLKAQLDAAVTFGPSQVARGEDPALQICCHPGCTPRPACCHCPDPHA
Chain of Nuclear receptor ROR-gamma (Homo sapiens) (P51449 whole entry, looked up): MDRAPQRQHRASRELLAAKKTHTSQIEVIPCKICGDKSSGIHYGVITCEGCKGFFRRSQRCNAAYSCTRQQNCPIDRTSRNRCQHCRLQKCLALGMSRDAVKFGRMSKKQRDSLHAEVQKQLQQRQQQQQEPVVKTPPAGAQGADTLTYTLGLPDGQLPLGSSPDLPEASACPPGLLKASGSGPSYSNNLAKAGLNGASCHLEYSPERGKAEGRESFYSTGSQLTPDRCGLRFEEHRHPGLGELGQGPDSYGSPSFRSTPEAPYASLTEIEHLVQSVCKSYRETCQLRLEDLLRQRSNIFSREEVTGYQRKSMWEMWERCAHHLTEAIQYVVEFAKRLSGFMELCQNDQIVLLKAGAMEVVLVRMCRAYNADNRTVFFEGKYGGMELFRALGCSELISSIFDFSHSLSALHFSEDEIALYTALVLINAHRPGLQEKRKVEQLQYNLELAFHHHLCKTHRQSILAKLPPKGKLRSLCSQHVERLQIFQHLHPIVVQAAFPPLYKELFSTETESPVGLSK
Chain of Tumor necrosis factor (Homo sapiens) (P01375 whole entry, looked up): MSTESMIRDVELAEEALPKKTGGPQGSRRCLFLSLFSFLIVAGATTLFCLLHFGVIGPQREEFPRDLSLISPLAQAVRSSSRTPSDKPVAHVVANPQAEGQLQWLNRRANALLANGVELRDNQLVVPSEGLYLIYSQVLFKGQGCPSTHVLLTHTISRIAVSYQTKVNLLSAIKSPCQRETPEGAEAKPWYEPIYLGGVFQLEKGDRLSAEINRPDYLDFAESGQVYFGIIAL
Chain of Tyrosine-protein kinase Yes (Homo sapiens) (P07947 whole entry, looked up): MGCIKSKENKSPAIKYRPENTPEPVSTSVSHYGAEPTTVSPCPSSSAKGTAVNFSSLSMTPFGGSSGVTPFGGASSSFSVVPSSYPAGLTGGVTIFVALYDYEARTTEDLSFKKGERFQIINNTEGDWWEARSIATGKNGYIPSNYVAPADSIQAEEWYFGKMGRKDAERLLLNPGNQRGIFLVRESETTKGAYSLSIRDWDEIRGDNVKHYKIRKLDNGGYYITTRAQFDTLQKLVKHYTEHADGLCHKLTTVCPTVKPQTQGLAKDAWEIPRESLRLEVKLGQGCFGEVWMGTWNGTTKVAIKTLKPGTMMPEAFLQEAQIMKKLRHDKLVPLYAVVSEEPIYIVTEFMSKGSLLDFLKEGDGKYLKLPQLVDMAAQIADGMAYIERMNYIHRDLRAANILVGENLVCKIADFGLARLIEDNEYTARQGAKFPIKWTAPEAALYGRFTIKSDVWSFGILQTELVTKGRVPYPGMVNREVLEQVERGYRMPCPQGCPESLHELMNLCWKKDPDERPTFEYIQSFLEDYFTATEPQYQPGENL

In the case of `CC(C)NCC(O)c1ccc(O)c(O)c1` (configuration not stated), the Potency entry in [1], in test [2], in [6], in [9], in test [11] and in test [13] was “inactive” throughout. The call in test [3], in test [7], in test [8] and in test [10] was inactive. Moreover, the activation in test [4] was 0.956% and 0.375%. Moreover, the max response in test [5] is -1.03% and -0.0809%; in test [12] it was 0.482% and -3.43%.
In the case of `C[C@](N)(Cc1ccc(O)c(O)c1)C(=O)O`, the activation in test [14] was -5.22%; in [15], 0.934%; in [4], -1.04%. The max response is -1.06% in test [5] and -0.408% in test [12]. Besides, the call in [7], in test [8] and in [10] was inactive. Besides, in test [9], the Potency entry was “inactive”.
For the compound `Nc1c2c(nc3ccccc13)CCCC2`, the activation in test [14] is 1%; in [4], 11.6%. The values for the max response in test [5] and in test [12] were -6.35% and -10.2%, respectively. The Potency entry in test [6], in [16], in test [9] and in test [11] was “inactive” each time. Also, the call in [7], in test [8] and in test [10] was inactive.
With `Cc1ccc(-c2cc(C(F)(F)F)nn2-c2ccc(S(N)(=O)=O)cc2)cc1`, the Potency in [17] is 66.8 µM (active); in [1], 42.2 µM (active); in test [2], 42.2 µM (active). Besides, the activation in test [15] was -1.1%; in test [4], -1.91%. Besides, the compound was called inactive in test [3], in test [19] and in [10]. The max response in test [5] was 3.54%; in [12] it was -0.182%. Besides, the Potency result in test [18] is “inactive”.
In the case of `O=C(c1ccc(OCCN2CCCCC2)cc1)c1c(-c2ccc(O)cc2)sc2cc(O)ccc12`, in test [4], the activation is -4.31%. Also, in test [5], the max response was -6.34%. For the same compound, the Potency result in [16], in [9] and in [13] was “inactive” in each case. For the same compound, the compound was classed as inactive in test [7], in test [8] and in test [10].
With `Cn1cnc2c1c(=O)[nH]c(=O)n2C`, the Potency entry in test [17], in test [16], in [9] and in test [13] was “inactive” throughout. The results for the activation in test [15] and in test [4] were -2.65% and 2.86%, respectively. Further, the results for the max response in [5] and in [12] were -2.11% and 4.98%, respectively. Also, the compound was classed as inactive in [7], in [8] and in test [10].
For `O=C(CCCN1CCC(O)(c2ccc(Cl)cc2)CC1)c1ccc(F)cc1`, the activation in test [14] is 0.976%; in [4] it was -0.128%. The figures for the max response in test [5] and in [12] were -1.35% and -9.04%, respectively. Further, the Potency entry in test [16] and in test [9] was “inactive” throughout. In addition, the compound was called inactive in test [7], in [8] and in [10].

For the origin of these results see PubChem BioAssay (NCATS).
